Reference: PubChem BioAssay
Calls of active or inactive are those of the source. Unless noted, how the calls were made is not given here.

Columns and labels:
[1] = system: Wnt5a (protein binding on small-molecule microarray); experiment: Wnt5a binders on small-molecule microarray, primary screen, biophysical, 635/667 nm fluorescence (AID 1142); conditions: 635 nm fluorescence, higher = more signal;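 further: fluorescence read at 667 nm with signal to noise per printed feature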
[2] = cell viability in Huh7 cells, primary screen, cytotoxicity control for HCV replication inhibitor project, CellTiter-Glo luminescence, basal, 48 h (AID 1143); conditions: Huh7 HCV replicon, higher = more signal, called active from +8 up or from −8 down;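 further: Huh7 hepatoma cells carrying a hepatitis C replication reporter with no stimulus; test concentration not given here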
[3] = P. aeruginosa biofilm formation inhibitors, primary screen, PAO1 strain, BacTiter-Glo luminescence, LB-PBS (AID 1144); conditions: 12 h, higher = more signal
[4] = CREB reporter modulators without forskolin, primary screen, cell-based, PC12, CRE-LacZ reporter, unstimulated (AID 1145); conditions: no forskolin, luminescence, 4.5 h, higher = more signal, called active from +8 up or from −8 down
[5] = CREB reporter modulators under forskolin, primary screen, cell-based, PC12, CRE-LacZ reporter, forskolin-stimulated (AID 1146); conditions: luminescence, 4.5 h, higher = more signal, called active from +8 up or from −8 down;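 further: PC12 cells with 6xCRE LacZ reporter stimulated by forskolin 10 µM; beta-galactosidase reporter signal reflecting CREB driven transcription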
[6] = target: Streptavidin (Streptomyces avidinii) (UniProt P22629); experiment: streptavidin binders on small-molecule microarray, primary screen, artefact control for SMM compound annotation, biophysical, 635/667 nm fluorescence (AID 1147); conditions: streptavidin binding, higher = more signal;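 further: signal reflects streptavidin binding to arrayed compounds as a control protein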
[7] = small-molecule binders of probe aInhba, primary screen, biochemical, small-molecule microarray, 635/667 nm fluorescence (AID 1148); conditions: higher = more signal;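 further: score merges 667nm spot fluorescence with signal-to-noise for antibody binding to printed compounds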
[8] = target: Torsin-1A (Homo sapiens) (UniProt O14656); experiment: torsin A binders from cell lysate, primary screen, small-molecule microarray, wild-type, 635/667 nm (AID 1149); conditions: COS7 hTOR1A-WT lysate, 635 nm fluorescence, higher = more signal
[9] = target: Torsin-1A (Homo sapiens) (UniProt O14656); experiment: small-molecule binders of mutant TOR1A in lysate, primary screen, cell lysate, small-molecule microarray, COS7 lysate, 635/667 nm fluorescence (AID 1150); conditions: COS7 hTOR1A mutant lysate, 635 nm fluorescence, higher = more signal;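 further: score pools 667 nm emission and signal to noise measuring lysate protein binding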
[10] = system: Sonic hedgehog protein (Shh); experiment: small-molecule binders of Shh protein, primary screen, biochemical, small-molecule microarray, 635/667 nm fluorescence (AID 1151); conditions: small-molecule microarray binding, 635 nm fluorescence; higher = more signal;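 further: Shh protein binding to compounds spotted on small-molecule microarray slides; score combines spot fluorescence intensity with signal-to-noise across triplicate slides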

Chain of Streptavidin (Streptomyces avidinii) (P22629 whole entry, looked up): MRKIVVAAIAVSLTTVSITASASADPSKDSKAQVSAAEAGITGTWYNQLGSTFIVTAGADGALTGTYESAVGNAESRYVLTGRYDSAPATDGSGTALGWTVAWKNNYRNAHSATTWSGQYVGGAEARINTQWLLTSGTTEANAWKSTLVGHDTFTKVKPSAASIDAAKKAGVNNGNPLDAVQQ
Chain of Torsin-1A (Homo sapiens) (O14656 whole entry, looked up): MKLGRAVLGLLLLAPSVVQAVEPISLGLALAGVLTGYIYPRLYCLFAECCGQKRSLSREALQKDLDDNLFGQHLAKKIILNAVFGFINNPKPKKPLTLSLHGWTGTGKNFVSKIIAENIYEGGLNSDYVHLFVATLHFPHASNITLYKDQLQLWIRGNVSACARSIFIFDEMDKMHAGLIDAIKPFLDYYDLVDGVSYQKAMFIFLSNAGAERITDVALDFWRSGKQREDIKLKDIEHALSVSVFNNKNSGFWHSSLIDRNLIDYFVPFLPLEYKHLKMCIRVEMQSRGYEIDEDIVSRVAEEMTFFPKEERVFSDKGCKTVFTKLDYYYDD

SMILES | composite z-score [1] | z-score [2] | z-score [3] | z-score [4] | z-score [5] | composite z-score [6] | composite z-score [7] | composite z-score [8] | composite z-score [9] | composite z-score [10]
CC(C)(C)N1C(=O)[C@H]2[C@H]3[C@H](O)[C@H](O)CC(=NNC(=O)OCc4ccccc4)[C@H]3CC[C@H]2C1=O | 0.0281 | -3.97 (inactive) | -0.497 (inactive) | 1.34 (inactive) | 0.549 (inactive) | -0.107 | 0.125 | 0.436 | 0.591 | 0.897
CC(=O)OC[C@H]1O[C@H](CC=NOCC[C@@H]2C=C[C@H](OC(C)=O)[C@@H](COC(C)=O)O2)C=C[C@@H]1OC(C)=O | 0.288 | 0.366 (inactive) | -0.358 (inactive) | 0.848 (inactive) | 1.4 (inactive) | 0.162 | -0.0471 | 1.06 | 1.05 | 0.654
CCOC(=O)[C@H](CC(C)C)NC(=O)CCC1CC(OC(=O)NCc2ccc3c(c2)OCO3)CC2(CCCC(COC(=O)NCCc3ccc(Cl)cc3)O2)O1 (stereo not given in full) | 0.277 | -0.197 (inactive) | -0.0985 (inactive) | 0.737 (inactive) | 0.501 (inactive) | 0.288 | -0.089 | -0.157 | 0.361 | 1.86
CON=C(C)CCN1CCCCc2nc(C)c(C)cc21 | 0.0272 | 0.559 (inactive) | -0.0896 (inactive) | 0.397 (inactive) | 1.13 (inactive) | -0.0284 | -0.0131 | 1.5 | 0.816 | 0.936
CC(CCN1CCc2nc(-c3ccccc3)c(-c3ccccc3)cc2C1)=NOC(C)CN1CCCc2nc(C)c(C)cc21 (stereo not given) | 0.281 | -1.33 (inactive) | 0.25 (inactive) | 0.894 (inactive) | -0.0977 (inactive) | 0.808 | 0.0785 | 0.373 | 0.432 | 0.667
COc1cccc([C@H](O)Cn2cc(-c3ccc(CON=C(C)C)cc3)nn2)c1 | -0.0033 | -0.385 (inactive) | -0.24 (inactive) | 1.55 (inactive) | -0.222 (inactive) | -0.207 | 0.0082 | 0.0944 | 0.271 | -0.348
COc1ccc(OC[C@@H](CO)OC)cc1 | 0.131 | 0.314 (inactive) | 0.86 (inactive) | 0.562 (inactive) | 0.17 (inactive) | 0.495 | -0.0962 | 0.373 | 0.304 | 0.577
C[C@@H](c1ccccc1)N1C(=O)[C@H]2[C@H]3[C@H](O)[C@H](O)CC(=NOC[C@@H](O)COCc4ccco4)[C@H]3CC[C@H]2C1=O | -0.0017 | 0.523 (inactive) | 1 (inactive) | 1.5 (inactive) | 0.81 (inactive) | -0.304 | -0.253 | 3.17 | 2.95 | 1.65
CC(=O)OC[C@H]1O[C@H](CC=NOC[C@@H](O)COCc2ccco2)C=C[C@@H]1OC(C)=O | 0.364 | 0.0896 (inactive) | -0.196 (inactive) | -0.729 (inactive) | 0.25 (inactive) | -0.436 | -0.183 | 3.67 | 3.65 | 2.07
COC(=O)[C@@H]1CC[C@H](C)[C@@H](c2ccc(C)cc2)N1C(=O)c1ccc(C=NOC[C@@H](O)[C@H]2O[C@@H]3OC(C)(C)O[C@@H]3[C@H]2O)cc1 | 0.0258 | 0.48 (inactive) | -0.0399 (inactive) | 9.08 (active) | 0.413 (inactive) | 0.54 | 0.31 | 0.215 | 0.277 | 0.241
CCc1cc2c(nc1CC)CCN(CCC(C)=NOC[C@@H](C)[C@H](OCc1ccccc1)C(C)C)C2 | -0.608 | -1.09 (inactive) | 0.241 (inactive) | 0.387 (inactive) | 0.113 (inactive) | -1.39 | -0.302 | -0.94 | -1.22 | -0.267
CC1(C)O[C@H]2OC([C@H](O)CON3C(=O)c4ccccc4C3=O)[C@H](O)[C@H]2O1 (stereo not given in full) | -0.0105 | 0.929 (inactive) | 0.425 (inactive) | 0.831 (inactive) | 0.266 (inactive) | -0.467 | 0.0319 | 0.0012 | 0.129 | 0.0991
O=C1[C@H]2[C@H]3[C@H](O)[C@H](O)CC(=NOC[C@@H](O)COCc4ccco4)[C@@H]3CC[C@H]2C(=O)N1c1cccc(Oc2ccccc2)c1 | -0.403 | -0.578 (inactive) | 0.626 (inactive) | -1.02 (inactive) | -0.009 (inactive) | 0.707 | -0.0986 | 0.419 | 0.94 | 0.537
O=C1C2=CC[C@H]3C(=O)N(C[C@@H]4CCCO4)C(=O)[C@H]3[C@H]2[C@H](O)[C@@H]2O[C@H]12 | 0.487 | -4.97 (inactive) | 0.846 (inactive) | 0.0664 (inactive) | 21.2 (active) | 0.19 | -0.12 | 0.863 | 0.511 | -0.331
CC(C)(C)N1C(=O)[C@H]2[C@H]3[C@H](O)[C@H](O)CC(=NNC(=O)OCc4ccccc4)[C@@H]3CC[C@H]2C1=O | -0.0841 | 0.633 (inactive) | -0.0893 (inactive) | -0.0258 (inactive) | 0.314 (inactive) | 0.171 | -0.13 | 0.472 | 0.322 | 0.226
COC(=O)CC=C[C@@H](C)[C@@H](C=NOC[C@@H](C)[C@H](OCc1ccccc1)C(C)C)NS(=O)(=O)c1ccc(C)cc1 | -0.122 | -0.7 (inactive) | 0.904 (inactive) | 2.87 (inactive) | 0.447 (inactive) | -0.784 | -0.29 | 0.331 | 0.0147 | 0.587
CCOC(=O)NN=C1C[C@@H](O)[C@@H](O)[C@@H]2[C@@H]3C(=O)N(C[C@@H]4CCCO4)C(=O)[C@@H]3CC[C@H]12 | 0.0534 | 0.587 (inactive) | -0.973 (inactive) | -0.926 (inactive) | -0.0875 (inactive) | -0.319 | -0.004 | 0.715 | 0.577 | 0.225
O=C1[C@H]2CCn3c(=O)n(-c4ccccc4)c(=O)n3[C@H]2[C@H](O)[C@@H]2O[C@H]12 | 0.0253 | 0.332 (inactive) | 0.102 (inactive) | -0.0164 (inactive) | 0.0871 (inactive) | 0.556 | -0.272 | 0.0097 | 0.109 | 0.24
COCCNC(=O)OCC1CCCC2(CC(OC(=O)NCc3cccc4ccccc34)CC(CCC(=O)N[C@@H](C)C(=O)OC)O2)O1 (stereo not given in full) | 0.278 | -0.862 (inactive) | -0.496 (inactive) | 0.376 (inactive) | 1.47 (inactive) | 0.403 | -0.157 | 0.413 | 0.41 | 0.971
COc1ccc(O[C@H]2C=C[C@@H](c3ccccc3)O[C@@H]2CON=C2c3cc(OC)ccc3O[C@H](c3cccc(OC)c3)[C@H]2O)cc1 | 0.288 | -0.0115 (inactive) | -0.0389 (inactive) | 0.913 (inactive) | 0.411 (inactive) | 0.414 | -0.224 | 0.0513 | 0.37 | 0.105
COc1ccc(COC(=O)NN=C2C[C@@H](O)[C@@H](O)[C@@H]3[C@@H]4C(=O)N([C@@H](C)c5ccccc5)C(=O)[C@@H]4CC[C@@H]23)cc1 | 0.251 | 1 (inactive) | -0.253 (inactive) | -0.113 (inactive) | 0.0521 (inactive) | 0.409 | 0.0111 | 0.699 | 0.388 | -0.0113
CON=C(C)CCN1CCCc2nc(C)c(C)cc21 | 0.377 | 0.258 (inactive) | 0.128 (inactive) | 0.345 (inactive) | -0.0543 (inactive) | 0.286 | -0.0645 | -0.209 | 0.23 | 1.07
CO[C@H]1COC(=O)CCC[C@H](C)[C@@H](OC)COC(=O)CC=C[C@@H]1C | -0.0982 | -0.0992 (inactive) | 0.132 (inactive) | -0.394 (inactive) | -0.24 (inactive) | -0.256 | -0.128 | 0.0956 | 0.861 | 1.34
CC(C)(C)N1C(=O)[C@H]2[C@H]3[C@H](O)[C@H](O)CC(=NOC[C@@H](O)COCc4ccco4)[C@@H]3CC[C@H]2C1=O | 0.0983 | 0.257 (inactive) | -0.579 (inactive) | 1.06 (inactive) | 0.279 (inactive) | -0.276 | -0.101 | 0.334 | 0.275 | -0.633
CCOC(=O)[C@H](CC(C)C)NC(=O)CCC1CC(OC(=O)NCc2ccc3c(c2)OCO3)CC2(CCCC(COC(=O)NCCc3ccccc3OC)O2)O1 (stereo not given in full) | 0.08 | -0.556 (inactive) | 0.162 (inactive) | -0.0755 (inactive) | 0.101 (inactive) | 0.512 | -0.128 | -0.0035 | 0.582 | 1.19
CCOC(=O)CCN1C(=O)[C@H]2[C@H]3[C@H](O)[C@H](O)CC(=NO[C@@H]4O[C@H](CO)[C@@H](O)[C@H](O)[C@H]4O)[C@@H]3CC[C@H]2C1=O | 0.231 | -0.784 (inactive) | 1.24 (inactive) | -0.748 (inactive) | 1.17 (inactive) | 0.036 | 0.0173 | 1.87 | 1.12 | 1.62
COc1ccc(O[C@H]2C=C[C@@H](c3ccccc3)O[C@@H]2COC(=O)NCc2cccc3ccccc23)cc1 | -0.092 | -1.55 (inactive) | 0.928 (inactive) | 0.745 (inactive) | 1.56 (inactive) | 0.493 | -0.218 | 0.0485 | 0.225 | 0.401
CC(C)[C@@H](OCc1ccccc1)[C@H](C)C=NOC[C@@H](O)[C@H]1O[C@@H]2OC(C)(C)O[C@@H]2[C@H]1O | 0.332 | 0.226 (inactive) | 0.0464 (inactive) | -0.408 (inactive) | 0.307 (inactive) | 1.61 | -0.0695 | 0.298 | 0.284 | 0.587
COc1ccc(COC(=O)NN=C2C[C@@H](O)[C@@H](O)[C@@H]3[C@@H]4C(=O)N(C[C@@H]5CCCO5)C(=O)[C@@H]4CC[C@@H]23)cc1 | 0.0073 | 0.0894 (inactive) | 1.2 (inactive) | 0.338 (inactive) | -0.959 (inactive) | 0.662 | -0.15 | 1.2 | 1 | 0.0407
O=C1[C@H]2[C@H]3[C@H](O)[C@H](O)CC(=NO[C@@H]4O[C@H](CO)[C@@H](O)[C@H](O)[C@H]4O)[C@H]3CC[C@H]2C(=O)N1c1ccc(F)cc1F | 0.0816 | -1.9 (inactive) | 1.42 (inactive) | -0.837 (inactive) | -0.0522 (inactive) | -0.695 | -0.0774 | 0.835 | 0.189 | -0.704
